# Measured values taken from ChEMBL document CHEMBL4513216, “Probing the Open Global Health Chemical Diversity Library for Multistage-Active Starting Points for Next-Generation Antimalarials” (ACS Infect Dis, 2020).
# About 2,700 (4%) of roughly 68,000 compounds showed an effect of 50% or more. The full list was thinned out, with strong results kept by preference.
# Tested on: Plasmodium berghei
# Test: Screen against P. berghei liver stage (PbLuc), transformed with Luciferase, at 2uM
# Assay type: functional, HepG2
# Conditions: tested at 2 uM
row,SMILES,INHIBITION
1,CC(NCCN1CCN(C(=O)C2CCCC2)CC1)c1ccccn1 (stereo unspecified),-21.99%
2,c1csc(-c2nc(CN3CCOC(Cn4cncn4)C3)cs2)c1 (stereo unspecified),66.97%
3,COc1ccccc1CN1CC[C@H]2C[C@H](C(=O)N3CCCC3)O[C@H]2C1,15.89%
4,CC(=O)N1CC(=O)N(c2cnn(C)c2)CC12CCN(CC1CC1)C2 (stereo unspecified),-7.82%
5,COC[C@]1(O)CCN(c2cc(N3CCOCC3)ncn2)CC1(C)C,-18.81%
6,Cc1ncsc1CCC(=O)NC1CCN(c2ccc(Cl)nn2)CC1,2.04%
7,Cc1cnn(CC(C)NCC(=O)NCCc2cccs2)c1 (stereo unspecified),-28.18%
8,COc1ccc(Cl)cc1-n1nc(C2CCCC2)nc1Cn1cnnn1,31.51%
9,Cc1ccc(C(=O)N(C)Cc2cscn2)c(=O)[nH]1,44.39%
10,Cc1cnc(C(=O)N2CC[C@H]3C[C@@H](c4nc(C)cs4)O[C@@H]3C2)cn1,5.85%
11,CC(C)c1nc(C(=O)N2C[C@H](C(C)C)[C@@H](N)C2)cs1,58.69%
12,c1cc(CN2CCC3(CC2)COC(COCC2CC2)C3)co1 (stereo unspecified),15.02%
13,Cc1cn2c(n1)C(CNCc1ccc(C)s1)CCC2 (stereo unspecified),-35.26%
14,O=C(NC[C@H]1OC[C@@H]2CN(Cc3ccco3)CC[C@@H]21)c1cccnc1,-36.8%
15,CC1CN(C)CCN1C(=O)c1ccn(-c2ccccc2)n1 (stereo unspecified),23.42%
16,COCc1nccc(C2CCCN(Cc3ccc(SC)cc3)C2)n1 (stereo unspecified),35.63%
17,Cc1cc(C)n(C2CCCN(C(=O)CCCNc3ncccn3)C2)n1 (stereo unspecified),26.71%
18,O=C(NCCc1ccncc1)c1ccc(N2CCOCC2)cc1,68.9%
19,Cn1c(Cn2cccn2)nnc1C1CCN(Cc2ccccc2Cl)CC1,15.75%
20,O=C(Nc1ccc(F)c(-n2cccc2)c1)NC1(CCO)CCOCC1,-13.38%
21,CNC(=O)C1CCN(C(=O)c2cccn2Cc2cccs2)CC1,56.67%
22,Cc1ncc(CN(Cc2ccccn2)Cc2ccccc2Cl)n1C,-6.19%
23,Cc1ccn2c(F)c(C(=O)N3CCC4(CCC(=O)N(C)C4)CC3)nc2c1,6.81%
24,CCS(=O)(=O)CCCOc1nc(-c2ccccc2Cl)no1,-5.27%
25,CN1CCN(Cc2ccccc2Oc2ccc(C(N)=O)cn2)CC1,8.73%
26,CCC(O)CN1CCN(C(=O)c2cc(Cl)cc3cccnc23)CC1 (stereo unspecified),-28.58%

row,SMILES,INHIBITION
1,COc1ccccc1CC(=O)NC(C)c1nc2cccnc2n1C(C)C (stereo unspecified),24.44%
2,N#CCCN(C(=O)CN1CCCC1c1ccsc1)c1ccccc1 (stereo unspecified),-37.2%
3,Cc1nc(CN(C)C2CCN(Cc3ccc4ccccc4n3)C2)no1 (stereo unspecified),55.7%
4,COc1c(C2CCCN2C(=O)c2ccc(C(N)=O)s2)c(C)nn1C (stereo unspecified),-21.71%
5,CC(C)C1CN(Cc2nccn2C(C)C)CCC(=O)N1CC1CC1 (stereo unspecified),-17.17%
6,Cc1cnc(Nc2cccc(C3CCCN3C(=O)CO)n2)s1 (stereo unspecified),35.31%
7,CN(CCNC(=O)c1cnc(-c2ccccc2)nc1)S(C)(=O)=O,-50.8%
8,CCc1ccsc1C(=O)N1CCN(CC(O)CC)CC1 (stereo unspecified),56.67%
9,Cc1ncc2c(n1)CN(Cc1nc(-c3ccsc3)oc1C)CC2,31.05%
10,O=C(c1ccc(F)c(Br)c1)N1CCCN2CCCC2C1 (stereo unspecified),-4.48%
11,CN(Cc1nc2ccccc2[nH]1)C(=O)CN(C)c1ccccc1,-20.08%
12,CS(=O)(=O)N1CCC2(CC1)COC(COc1cccnc1)C2 (stereo unspecified),19.91%
13,O=C([C@@H]1CCO[C@@H]2CCN(CC3CC3)C[C@H]21)N1CCCC1,-16.33%
14,CC[C@H]1N(CC2CCC2)CCC[C@]12CCC(=O)N2Cc1ccncc1,65.54%
15,COc1cnc(N2CCCC(c3ncc[nH]3)C2)nc1 (stereo unspecified),6.39%
16,CCNc1ncc(C)c(-c2cnn(C)c2)n1,8.26%
17,CN(C)C(=O)c1cc2c(nc1NCC1CC1)CCNCC2,43.06%
18,COc1ccc(-c2csc(-c3cccc(C(=O)O)c3)n2)cc1OC,-60.47%
19,CN(C)C(=O)c1csc(-c2ccoc2)n1,38.83%
20,COCc1noc(CN2CC(Cc3ccccc3)CC2=O)n1 (stereo unspecified),14.12%
21,COc1cccc(-n2nnc(C(=O)N3CCCCCC3)c2C)c1,30.05%
22,CC(C)C(=O)N1CCC12CCCN(C(=O)c1ccnnc1)C2 (stereo unspecified),-40.36%
23,CC(C)Oc1cc(N2CCN(Cc3ccsc3)C(CCO)C2)nc(N)n1 (stereo unspecified),51.76%
24,Cc1cn(CC(=O)NC2CCC(C(=O)O)CC2)c2ccccc12 (stereo unspecified),0.13%
25,CO[C@H]1CCN(Cc2cnn(C)c2)[C@@H]2CN(Cc3ccncc3)C[C@H]12,-22.28%
